58 compounds from PubChem BioAssay AID1645857 (Buhrlage Lab, Dana-Farber Cancer Institute and Novartis …, 2021) can be followed below.

Among all 47,000 compounds or so, about 1,400 (3%) were called active. The sample holds actives, similar compounds and a random draw of the others, so the mix is not that of the screen. A number with no mark means an inactive call. No stated cut-off is given here; in the data, active means inhibition above about 30%; inactive means the rest.

The target in the test is Ubiquitin carboxyl-terminal hydrolase 28 (Homo sapiens) (UniProt Q96RU2). Description: blocks human USP28 ubiquitin-rhodamine cleavage (AID 1645857). The conditions noted are these: purified USP28, Ub-rhodamine cleavage fluorescence, 30 min; at 25 µM; hits give high values.
Ubiquitin carboxyl-terminal hydrolase 28 (Homo sapiens), sequence (Q96RU2 whole entry, looked up): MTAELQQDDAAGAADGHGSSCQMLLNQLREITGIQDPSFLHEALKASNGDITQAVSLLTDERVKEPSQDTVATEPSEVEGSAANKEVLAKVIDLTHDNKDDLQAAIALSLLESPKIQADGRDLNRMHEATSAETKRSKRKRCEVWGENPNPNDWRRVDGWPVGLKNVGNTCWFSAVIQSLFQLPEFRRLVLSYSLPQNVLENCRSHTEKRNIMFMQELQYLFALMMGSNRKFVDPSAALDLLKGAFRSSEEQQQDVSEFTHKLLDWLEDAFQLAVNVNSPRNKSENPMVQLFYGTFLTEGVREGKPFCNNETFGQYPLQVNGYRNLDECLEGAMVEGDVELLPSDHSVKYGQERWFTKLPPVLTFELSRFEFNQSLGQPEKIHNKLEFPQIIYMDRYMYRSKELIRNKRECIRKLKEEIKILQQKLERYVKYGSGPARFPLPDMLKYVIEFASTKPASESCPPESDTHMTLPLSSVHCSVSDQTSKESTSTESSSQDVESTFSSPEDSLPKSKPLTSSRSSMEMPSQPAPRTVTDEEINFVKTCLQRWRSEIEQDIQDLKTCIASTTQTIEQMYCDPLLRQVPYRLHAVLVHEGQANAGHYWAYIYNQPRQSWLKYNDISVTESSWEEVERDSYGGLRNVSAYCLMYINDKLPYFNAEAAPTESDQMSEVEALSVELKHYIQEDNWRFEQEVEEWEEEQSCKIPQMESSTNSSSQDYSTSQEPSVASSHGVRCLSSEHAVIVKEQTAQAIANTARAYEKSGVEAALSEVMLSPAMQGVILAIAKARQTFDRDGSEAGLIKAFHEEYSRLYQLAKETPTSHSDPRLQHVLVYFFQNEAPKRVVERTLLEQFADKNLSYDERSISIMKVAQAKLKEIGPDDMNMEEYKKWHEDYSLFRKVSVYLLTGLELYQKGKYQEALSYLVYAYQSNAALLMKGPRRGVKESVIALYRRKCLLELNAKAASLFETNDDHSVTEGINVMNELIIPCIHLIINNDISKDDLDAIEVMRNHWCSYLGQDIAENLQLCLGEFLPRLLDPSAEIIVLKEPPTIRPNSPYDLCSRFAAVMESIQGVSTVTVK
As usually defined, the inhibition is the drop in the measured response relative to a control, in per cent. As to `O=C1COC2(CCN(c3ncccn3)CC2)CN1Cc1cccc(F)c1`, the inhibition is -14.6%.

For the compound `CN(C)c1cccc(C2CN(C(=O)c3ccc4n[nH]nc4c3)CCO2)n1` (stereo not drawn), the inhibition is 8.99%.

Regarding `CC1CCCCN1CC(=O)N1CCc2cc(S(N)(=O)=O)ccc21` (stereo not drawn), the inhibition is -35.3%.

For the compound `CC1=C(C(=O)Nc2ccc(C)cc2C)C(c2cccs2)n2c(nc3ccccc32)N1` (stereo not drawn), the inhibition was 6.45%.

In the case of `Cc1cc(-c2cc(N)n(-c3ccccc3)n2)c(C)n1-c1cccc(C(F)(F)F)c1`, the inhibition is 3.89%.

As for `COc1cc(Cn2cnc3c([nH]c4ccc(Br)cc43)c2=O)cc(OC)c1`, the inhibition was 43.8% (active).

Regarding `COc1cc(NC(=O)c2noc3c2CCc2sccc2-3)cc(OC)c1`, the inhibition is 43.6% (active).

As for `O=C(Cn1cc(C(F)(F)F)ccc1=O)Nc1ccc2c(c1)OCCO2`, the inhibition is 15.1%.

In the case of `COc1cccc(-c2cnc(C(O)c3sccc3C)[nH]2)c1` (stereo not drawn), the inhibition was -14.5%.

For the compound `Cc1ccc(Cl)cc1NC(=O)N1CCc2nc(N3CCCCC3)ncc2C1`, the inhibition is -54.3%.

Take `CN1CCN(c2ncc3c(=O)n(CC4CCCO4)ccc3n2)CC1` (stereo not drawn): the inhibition was -10.1%.

As for `c1ccc(-c2ccc(NCc3ccc4c(c3)OCO4)nn2)cc1`, the inhibition is 61.2% (active).

Take `Cc1ccc(N2CCCS2(=O)=O)cc1NC(=O)Cc1ccc(Cl)cc1`: the inhibition is 33.1% (active).

For the compound `Cc1cccc(-c2nnc(-c3cccc(S(=O)(=O)N4CCCC4)c3)o2)c1`, the inhibition was 4.29%.

With `CC1CCC/C=C/C=C/C(=O)CC(O)C/C=C\C=C\C(O)C/C=C/C=C\C(=O)O1` (stereo not drawn), the inhibition is 2.22%.

Turning to `CCOc1ccccc1OC(=O)c1cc(-c2cc(OC)c(OC)c(OC)c2)nc2ccccc12`, the inhibition was -10%.

For `CCc1ccc(-n2c(SC(CC)C(=O)NCCOC)nc3n[nH]c(C)c3c2=N)cc1` (stereo not drawn), the inhibition was -17.1%.

In the case of `Cn1nc(C2CCN(Cc3ccc4c(c3)CC(C)(C)O4)CC2)c2nccnc21`, the inhibition is -6.5%.

Regarding `CCc1cccc(NC(=O)C2CCN(c3ccncc3)CC2)c1`, the inhibition is 22%.

For `CN1CCC(N(C)C(=O)c2ccc(Cl)c(S(=O)(=O)Nc3ccccc3C(=O)N(C)C3CCN(C)CC3)c2)CC1`, the inhibition is -0.184%.

As to `COc1ccc(CC(=O)Nc2ccc3c(c2)CN(C(=O)c2ccco2)CC3)cc1`, the inhibition is 23.1%.

Regarding `Cc1c(Cl)cccc1NC(=O)C[n+]1cc(-c2ccc(Cl)cc2)n2c1CCC2`, the inhibition was 10.7%.

Turning to `Cc1c(-c2nn3c(-c4ccco4)nnc3s2)cccc1[N+](=O)[O-]`, the inhibition was 33.6% (active).

As for `CCN(CC)c1ccc(NC(=O)Nc2ccc(OCc3ccccc3)cc2)cc1`, the inhibition was -7.22%.

In the case of `CC(C)(C)C(=O)Nc1ccc(SCc2nnc(-c3ccccc3)o2)cc1`, the inhibition is 64% (active).

`O=C(Cc1cccc2ccccc12)Nc1nc2ccc(F)cc2s1`: the inhibition is 55.7% (active).

For the compound `Cc1nc2ccccc2c(=O)n1CC(=O)N1CCCc2ccccc21`, the inhibition was 6.83%.

Take `CC(C)=CCC(O)C1=CC(=O)c2c(O)ccc(O)c2C1=O` (stereo not drawn): the inhibition was 93.4% (active).

Turning to `Cc1cccc(S(=O)(=O)NCCc2cn(C)c3ncccc23)c1`, the inhibition was -5.33%.

With `CCCC(=O)Nc1nc2ccc(CCC(=O)NCc3ccc(F)cc3)cc2s1`, the inhibition was -4.54%.

On to `CC(C)(C)C(=O)Nc1ccc(C(=O)Nc2ccc(O)cc2C(=O)O)cc1`, for which the inhibition was 13.9%.

Turning to `Cc1cccc(OCc2nnc(C3(c4ccc(F)cc4)CCOCC3)o2)c1`, the inhibition is 13.2%.

For the compound `Cc1ccc(-c2ncc(C(=O)Nc3ccccc3C)c(-c3ccncc3)n2)cc1`, the inhibition was -83.7%.

Take `COc1ccc(NC(=O)CC[C@@H]2NC(=O)N([C@@H](C)c3ccccc3)C2=O)cc1`: the inhibition was 8.47%.

As to `CC(C)NC(=O)c1csc(-c2ccc(N3CCCC3)nc2)n1`, the inhibition is -10%.

For the compound `Cc1ccc(-c2cc3n(n2)CCCN(C(=O)c2ccccn2)C3)cc1`, the inhibition is 0.0245%.

For `Cc1cc(C)c(-c2nnc(NC(=O)c3ccc(-c4ccccc4)cc3)s2)c(C)c1`, the inhibition is -5.98%.

Turning to `O=C(Cc1ccc(F)cc1)Nc1ccccc1Cc1ccccc1`, the inhibition was 11.8%.

Turning to `CC(C)NC(=O)c1nc(Cn2c(C(F)F)nc3ccccc32)no1`, the inhibition was 5.94%.

With `Cn1cc(CCNC(=O)c2cc3ccccc3[nH]2)c2cccnc21`, the inhibition was 63.9% (active).

Regarding `CCOC(=O)c1ccc(NC(=O)CSc2nnc(CNC(=O)c3ccc(OC)cc3)n2C)cc1`, the inhibition is -5.59%.

On to `Cc1ccc(C)c(CSc2nc(-c3ccco3)nc3c2c(=O)n(C)c(=O)n3C)c1`, for which the inhibition is -10.3%.

`COc1ccc(N(Cc2cc(=O)[nH]c3ccccc23)C(=O)c2ccc(Cl)cc2)cc1`: the inhibition is 9.24%.

Turning to `Cn1c(N2CCN(C(=O)c3cccc(Cl)c3)CC2)cc(=O)n(C)c1=O`, the inhibition was -5.96%.

With `O=C(NCc1noc(-c2ccccc2)n1)C1CCCC1`, the inhibition was -13.9%.

Regarding `CC(C)c1ccc(OCC(=O)NCc2nnnn2-c2ccc(Cl)cc2)cc1`, the inhibition was 20.1%.

With `NS(=O)(=O)c1ccc(CNc2nc(CN3CCCCC3)nc3sc4c(c23)CCC4)cc1`, the inhibition was -16.9%.

On to `CC(Nc1nc2ccccc2nc1NS(=O)(=O)c1cc(Cl)ccc1Cl)c1ccccc1` (stereo not drawn), for which the inhibition is -235%.

On to `CCCc1nc2sc3c(N4CCC(C)CC4)ncnc3c2c2c1CCC2`, for which the inhibition was 2.73%.

With `COCCCNC(=O)c1cc2c(=O)n3ccccc3nc2n1Cc1ccccc1`, the inhibition is 9.14%.

Take `Cc1cc(=O)[nH]c(C2CN(C(=O)c3cccc4c3OCCO4)CCO2)n1` (stereo not drawn): the inhibition is -1.67%.

For the compound `O=C(NCCc1ccc(O)cc1)c1cc(Br)ccc1-n1cnnn1`, the inhibition was 8.86%.

As to `C=C1CCC2[C@](C)(CCC[C@]2(C)C(=O)OC)[C@H]1CCc1ccoc1/C=C/C(=O)O` (stereo partly drawn), the inhibition was 48% (active).

For the compound `CC1(C)CC(=O)C2=C(C1)Nc1ccccc1NC2c1ccccc1O` (stereo not drawn), the inhibition was 4.62%.

In the case of `O=C(Nc1cccc(S(=O)(=O)N2CCCCCC2)c1)c1ccc(N2CCOCC2)c([N+](=O)[O-])c1`, the inhibition was 35.6% (active).

Take `CN1CCCN(C(=O)C2CCCCC2)CC1`: the inhibition is -7.1%.

Take `C=C1Nc2ccccc2C(=O)N1c1cccc(NC(=O)Cc2ccc(F)cc2)c1`: the inhibition is 2.69%.

With `Cc1ccc(-c2nnc(CCC(=O)O)o2)cc1`, the inhibition is -0.555%.
